{
  "source": "the supplement of paper PMC8728848",
  "assay_in_all_cases": "glycan array binding signal (z-score within array); higher = stronger binding",
  "conditions_in_all_cases": "glycan notation: IUPAC condensed, linker removed",
  "key": {"[1]": {"target": "Gal(b1-4)GlcNAc(b1-3)Gal(b1-4)GlcNAc(b1-3)Gal(b1-4)GlcNAc(b1-3)Gal(b1-4)GlcNAc(b1-3)Gal(b1-4)GlcNAc(b1-2)Man(a1-3)[Gal(b1-4)GlcNAc(b1-3)Gal(b1-4)GlcNAc(b1-3)Gal(b1-4)GlcNAc(b1-3)Gal(b1-4)GlcNAc(b1-3)Gal(b1-4)GlcNAc(b1-2)Man(a1-6)]Man(b1-4)GlcNAc(b1-4)[Fuc(a1-6)]GlcNAc", "method_in_brief": "(§1)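 Arrays were curated from the Consortium for Functional Glycomics database, 3228 in total, and kept only where the protein sequence was available. Binding is expressed as a within-array Z-score. This score was averaged across arrays of the same protein sequence at different concentrations or buffers and across linkers, and negative values can be read as non-binding.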"}, "[2]": {"target": "Gal(b1-4)GlcNAc(b1-3)Gal(b1-4)GlcNAc(b1-3)Gal(b1-4)GlcNAc(b1-3)Gal(b1-4)GlcNAc(b1-3)Gal(b1-4)GlcNAc(b1-2)[Gal(b1-4)GlcNAc(b1-3)Gal(b1-4)GlcNAc(b1-3)Gal(b1-4)GlcNAc(b1-3)Gal(b1-4)GlcNAc(b1-3)Gal(b1-4)GlcNAc(b1-6)]Man(a1-6)[Gal(b1-4)GlcNAc(b1-3)Gal(b1-4)GlcNAc(b1-3)Gal(b1-4)GlcNAc(b1-3)Gal(b1-4)GlcNAc(b1-3)Gal(b1-4)GlcNAc(b1-2)Man(a1-3)]Man(b1-4)GlcNAc(b1-4)[Fuc(a1-6)]GlcNAc", "method_in_brief": "as §1"}, "[3]": {"target": "Gal(b1-4)GlcNAc(b1-3)[Fuc(a1-3)GlcNAc(b1-6)]Gal(b1-4)Glc", "method_in_brief": "as §1"}, "[4]": {"target": "Gal(b1-4)GlcNAc(b1-6)[Gal(b1-4)GlcNAc(b1-3)]GalNAc", "method_in_brief": "as §1"}, "Gal3S(b1-4)GlcNAc": {"target": "Gal3S(b1-4)GlcNAc", "method_in_brief": "as §1"}, "[5]": {"target": "Gal3S(b1-4)[Fuc(a1-3)]GlcNAc6S", "method_in_brief": "as §1"}, "Gal6P(b1-4)GlcNAc": {"target": "Gal6P(b1-4)GlcNAc", "method_in_brief": "as §1"}, "[6]": {"target": "GalNAc(a1-3)GalNAc(a1-3)Gal(a1-4)Gal(b1-4)GlcNAc", "method_in_brief": "as §1"}, "GalNAc(b1-4)GlcNAc": {"target": "GalNAc(b1-4)GlcNAc", "method_in_brief": "as §1"}, "[7]": {"target": "Glc(a1-6)Glc(a1-6)Glc(a1-6)Glc", "method_in_brief": "as §1"}, "[8]": {"target": "GlcNAc(a1-4)Gal(b1-4)GalNAc", "method_in_brief": "as §1"}, "[9]": {"target": "GlcNAc(a1-4)Gal(b1-4)GlcNAc(b1-3)Gal(b1-4)GlcNAc(b1-3)Gal(b1-4)GlcNAc", "method_in_brief": "as §1"}, "[10]": {"target": "GlcNAc(b1-2)Man(a1-3)[GlcNAc(b1-4)][GlcNAc(b1-2)Man(a1-6)]Man(b1-4)GlcNAc(b1-4)[Fuc(a1-6)]GlcNAc", "method_in_brief": "as §1"}, "GlcNAc(b1-3)Gal(b1-4)Glc": {"target": "GlcNAc(b1-3)Gal(b1-4)Glc", "method_in_brief": "as §1"}, "[11]": {"target": "GlcNAc(b1-3)Gal(b1-4)GlcNAc(b1-2)Man(a1-3)[GlcNAc(b1-3)Gal(b1-4)GlcNAc(b1-2)Man(a1-6)]Man(b1-4)GlcNAc(b1-4)[Fuc(a1-6)]GlcNAc", "method_in_brief": "as §1"}, "[12]": {"target": "GlcNAc(b1-6)Gal(b1-4)GlcNAc", "method_in_brief": "as §1"}, "GlcNAc(b1-6)GalNAc": {"target": "GlcNAc(b1-6)GalNAc", "method_in_brief": "as §1"}, "Man(b1-4)GlcNAc": {"target": "Man(b1-4)GlcNAc", "method_in_brief": "as §1"}, "[13]": {"target": "Neu5Ac(a2-3)Gal(b1-3)GalNAc(b1-4)[Neu5Ac(a2-8)Neu5Ac(a2-3)]Gal(b1-4)Glc", "method_in_brief": "as §1"}, "[14]": {"target": "Neu5Ac(a2-3)Gal(b1-3)GlcNAc(b1-3)Gal(b1-3)GlcNAc", "method_in_brief": "as §1"}, "[15]": {"target": "Neu5Ac(a2-3)Gal(b1-3)GlcNAc(b1-3)GalNAc", "method_in_brief": "as §1"}, "[16]": {"target": "Neu5Ac(a2-3)Gal(b1-3)GlcNAc6S", "method_in_brief": "as §1"}, "[17]": {"target": "Neu5Ac(a2-3)Gal(b1-4)GlcNAc6S", "method_in_brief": "as §1"}, "[18]": {"target": "Neu5Ac(a2-3)Gal(b1-4)[Fuc(a1-3)]GlcNAc(b1-6)[Neu5Ac(a2-3)Gal(b1-3)]GalNAc", "method_in_brief": "as §1"}, "[19]": {"target": "Neu5Ac(a2-3)[GalNAc(b1-4)]Gal(b1-4)Glc", "method_in_brief": "as §1"}, "[20]": {"target": "Neu5Ac(a2-6)Gal(b1-4)GlcNAc(b1-3)Gal(b1-4)GlcNAc(b1-3)Gal(b1-4)GlcNAc", "method_in_brief": "as §1"}, "[21]": {"target": "Neu5Ac(a2-6)Gal(b1-4)GlcNAc(b1-3)GalNAc", "method_in_brief": "as §1"}, "[22]": {"target": "Neu5Ac(a2-6)GlcNAc(b1-4)GlcNAc(b1-4)GlcNAc", "method_in_brief": "as §1"}, "[23]": {"target": "Neu5Ac(a2-8)Neu5Ac(a2-3)[Gal(b1-3)GalNAc(b1-4)]Gal(b1-4)Glc", "method_in_brief": "as §1"}, "[24]": {"target": "Neu5Ac(b2-6)Gal(b1-4)GlcNAc", "method_in_brief": "as §1"}},
  "note": "The sample as a whole holds a higher share of the strongest signals than the screen did.",
  "data": [
    {"binder": "Threefoil (Haloarcula marismortui) (protein) GSSHHHHHHHHHHSSGLVPRGSHMGDGYYKLVARHSGKALDVENASTSDGANVIQYSYSGGDNQQWRLVDLGDGYYKLVARHSGKALDVENASTSDGANVIQYSYSGGDNQQWRLVDLGDGYYKLVARHSGKALDVENASTSDGANVIQYSYSGGDNQQWRLVDL", "values": [
      {"measurement": "glycan array binding signal (z-score)", "setting": "[1]", "value": 2.83},
      {"measurement": "glycan array binding signal (z-score)", "setting": "[2]", "value": 3.49},
      {"measurement": "glycan array binding signal (z-score)", "setting": "[3]", "value": 3.85},
      {"measurement": "glycan array binding signal (z-score)", "setting": "[4]", "value": 0.738},
      {"measurement": "glycan array binding signal (z-score)", "setting": "Gal3S(b1-4)GlcNAc", "value": -0.158},
      {"measurement": "glycan array binding signal (z-score)", "setting": "[5]", "value": -0.038},
      {"measurement": "glycan array binding signal (z-score)", "setting": "Gal6P(b1-4)GlcNAc", "value": -0.211},
      {"measurement": "glycan array binding signal (z-score)", "setting": "[6]", "value": -0.227},
      {"measurement": "glycan array binding signal (z-score)", "setting": "GalNAc(b1-4)GlcNAc", "value": -0.003},
      {"measurement": "glycan array binding signal (z-score)", "setting": "[7]", "value": -0.157},
      {"measurement": "glycan array binding signal (z-score)", "setting": "[8]", "value": -0.271},
      {"measurement": "glycan array binding signal (z-score)", "setting": "[9]", "value": -0.208},
      {"measurement": "glycan array binding signal (z-score)", "setting": "[10]", "value": -0.223},
      {"measurement": "glycan array binding signal (z-score)", "setting": "GlcNAc(b1-3)Gal(b1-4)Glc", "value": -0.299},
      {"measurement": "glycan array binding signal (z-score)", "setting": "[11]", "value": -0.052},
      {"measurement": "glycan array binding signal (z-score)", "setting": "[12]", "value": 0.035},
      {"measurement": "glycan array binding signal (z-score)", "setting": "GlcNAc(b1-6)GalNAc", "value": -0.181},
      {"measurement": "glycan array binding signal (z-score)", "setting": "Man(b1-4)GlcNAc", "value": 0.763},
      {"measurement": "glycan array binding signal (z-score)", "setting": "[13]", "value": -0.245},
      {"measurement": "glycan array binding signal (z-score)", "setting": "[14]", "value": -0.139},
      {"measurement": "glycan array binding signal (z-score)", "setting": "[15]", "value": -0.266},
      {"measurement": "glycan array binding signal (z-score)", "setting": "[16]", "value": -0.17},
      {"measurement": "glycan array binding signal (z-score)", "setting": "[17]", "value": -0.364},
      {"measurement": "glycan array binding signal (z-score)", "setting": "[18]", "value": 0.108},
      {"measurement": "glycan array binding signal (z-score)", "setting": "[19]", "value": -0.269},
      {"measurement": "glycan array binding signal (z-score)", "setting": "[20]", "value": -0.154},
      {"measurement": "glycan array binding signal (z-score)", "setting": "[21]", "value": -0.163},
      {"measurement": "glycan array binding signal (z-score)", "setting": "[22]", "value": -0.141},
      {"measurement": "glycan array binding signal (z-score)", "setting": "[23]", "value": -0.146},
      {"measurement": "glycan array binding signal (z-score)", "setting": "[24]", "value": -0.309}
    ]}
  ]
}
